RORgamma inh – blocks mouse ROR gamma transcriptional activity. P51450. Drosophila S2 Gal4-RORgamma UAS-luciferase reporter, 20 h. Potency, µM (titrated, usually from 53.6 µM), most hits filed as inhibitors. 5.4% of 310,000 active. AID 2551; also: nearly all actives have a fitted effect of over 60% in size
Target sequence (P51450 whole entry, looked up, the tested form may be a part): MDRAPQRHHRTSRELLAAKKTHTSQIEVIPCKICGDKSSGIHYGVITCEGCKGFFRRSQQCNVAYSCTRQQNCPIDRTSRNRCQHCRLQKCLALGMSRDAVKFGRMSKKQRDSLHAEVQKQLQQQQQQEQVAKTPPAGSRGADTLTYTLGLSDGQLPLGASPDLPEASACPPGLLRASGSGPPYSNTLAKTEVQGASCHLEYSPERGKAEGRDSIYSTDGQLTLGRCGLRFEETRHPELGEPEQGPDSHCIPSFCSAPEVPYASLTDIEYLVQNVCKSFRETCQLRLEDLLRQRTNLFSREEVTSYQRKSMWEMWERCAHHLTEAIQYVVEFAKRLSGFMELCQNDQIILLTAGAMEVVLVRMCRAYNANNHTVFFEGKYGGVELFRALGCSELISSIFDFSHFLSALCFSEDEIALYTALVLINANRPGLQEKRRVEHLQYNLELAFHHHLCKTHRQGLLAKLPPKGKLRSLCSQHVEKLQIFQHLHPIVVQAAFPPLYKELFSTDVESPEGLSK
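In this cell-based reporter format, copper sulfate (700 uM final) drives Gal4–ROR gamma fusion expression from a metallothionein promoter in Drosophila Schneider cells; compounds preincubated 1 hr, reporter read after 20 hr at ambient temperature.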
KinaseGlo FLuc – counter-screen: inhibitors of Kinase-Glo firefly luciferase | Q27757 | Kinase-Glo luciferase, ATP luminescence, 8 min | Potency, µM (titrated, usually from 38.3 µM), most hits filed as inhibitors | 0.28% of 200,000 active; also: nearly all actives have a fitted effect of over 60% in size
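Luminescence was the read-out, taken after 8-minute incubation at ambient temperature. Luciferase turned over luciferin with 10 uM ATP in imidazole pH 7.2 buffer containing KCl, MgCl2, Tween 20 and BSA.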
VP16 counter – inhibits Gal4-VP16 luciferase reporter, ROR gamma counter-screen; Potency, µM (highest dose often 53.6 µM), most hits filed as inhibitors; Drosophila S2 Gal4-VP16 UAS-luciferase, luminescence, 20 h; AID 2546; 3.5% of 310,000 active;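 also: Gal4-VP16 expression switched on by copper sulfate through the metallothionein promoter; nearly all actives have a fitted effect of over 50% in size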
Large screens that a line does not name were inactive. Compounds with a hit are over-represented: about 6.2% of the library has one in this group of screens. Calls follow the shape of the dose curve; as a rule, active = well fitted curve in the direction sought with a large enough effect; inconclusive = small, poorly fitted or top-dose-only effect, or another doubt; inactive = no such curve, though single readings can be large; an effect the other way counts as inactive or inconclusive.

CCn1c(COc2ccc3ccccc3c2C)nnc1SCC(=O)Nc1cccc(C(=O)O)c1	none (no result: KinaseGlo FLuc)
Cc1cc(OC(C)C(=O)Nc2cccnc2)ccc1Cl (stereo unspecified)	none (no result: KinaseGlo FLuc)
O=C(N/N=C/c1cccnc1)c1[nH]ncc1Br	KinaseGlo FLuc inconclusive
CCSC1(SCC)N=C(N)C2(C#N)C(c3ccc(OC)c(OC)c3OC)C12C#N (stereo unspecified)	RORgamma inh 11.2µM, VP16 counter 2.51µM
COc1ccc(C(=O)NC(=S)N2CCN(C)CC2)cc1Br	RORgamma inh 0.447µM, VP16 counter 2.82µM
CCOC(=O)C1CCCN(C(=O)Cn2cnc3c2c(=O)n(C)c(=O)n3C)C1 (stereo unspecified)	none
COc1ccccc1NC(=O)NCCc1ccccc1	none (no result: KinaseGlo FLuc)
O=C(NCCc1ccncc1)Nc1ccccc1Cl	none
CC(=O)Oc1ccc2c(=O)c(-c3nc4ccccc4s3)coc2c1	KinaseGlo FLuc 10µM
C=C(C)C(O)/C=C/c1cccc(OC)c1 (stereo unspecified)	RORgamma inh inconclusive (no result: KinaseGlo FLuc)
S=C(c1ccc(N2CCCC2)cc1)N1CCCCC1	RORgamma inh 8.91µM, VP16 counter inconclusive
COc1ccc(CNC(=S)Nc2ccccc2Cl)cc1	RORgamma inh 17.8µM, VP16 counter inconclusive (no result: KinaseGlo FLuc)
Nc1ccc2nc(N3CCOCC3)sc2c1	none
CCOC(=O)NC(NC(=S)Nc1ccccc1[N+](=O)[O-])C(Cl)(Cl)Cl (stereo unspecified)	none
CCOc1ccc(-c2nnn(CC(=O)NCc3ccco3)n2)cc1	RORgamma inh inconclusive
O=C(Nc1nc2ccccc2n1Cc1ccccc1)c1ccco1	RORgamma inh 2µM, VP16 counter 2.5µM
S=C(NCCc1ccccc1)Nc1ccccc1Cl	RORgamma inh 5.62µM, VP16 counter 10µM
CC1CN(c2cnn(C(C)C)c(=O)c2Cl)CC(C)O1 (stereo unspecified)	none (no result: KinaseGlo FLuc)
C[C@]12CCC(=O)C=C1CCC1C3CC[C@](O)(C(=O)CO)[C@@]3(C)CC3OC312 (stereo partly specified)	none
O=C(c1cccnc1)N1CCN(C/C=C/c2ccccc2)CC1	none
CC[C@H](C)[C@H](NC(=O)[C@H](CO)NC(=O)[C@H](CC(C)C)NC(=O)[C@@H]1CCCN1C(=O)[C@@H]1CCCN1C(=O)[C@H](CC(=O)O)NC(=O)[C@@H](N)CC(=O)O)C(=O)N[C@@H](CC(=O)O)C(=O)N[C@@H](CC(C)C)C(=O)N[C@H](C(=O)N[C@@H](Cc1ccccc1)C(=O)N[C@@H](Cc1cnc[nH]1)C(=O)N[C@@H](CC(C)C)C(=O)N[C@@H](CC(C)C)C(=O)N[C@@H](CCCNC(=N)N)C(=O)N[C@H](C(=O)N[C@@H](CC(C)C)C(=O)N[C@@H](CC(C)C)C(=O)N[C@@H](CCC(=O)O)C(=O)N[C@@H](CC(C)C)C(=O)N[C@@H](C)C(=O)N[C@@H](CCCNC(=N)N)C(=O)N[C@H](C(=O)N[C@@H](CCC(N)=O)C(=O)N[C@@H](CO)C(=O)N[C@@H](CCC(N)=O)C(=O)N[C@@H](CCCNC(=N)N)C(=O)N[C@@H](CCC(=O)O)C(=O)N[C@@H](CCCNC(=N)N)C(=O)N[C@@H](C)C(=O)N[C@@H](CCC(=O)O)C(=O)N[C@@H](CCC(N)=O)C(=O)N[C@@H](CC(N)=O)C(=O)N[C@@H](CCCNC(=N)N)C(=O)N[C@H](C(=O)N[C@H](C(=O)N[C@@H](Cc1ccccc1)C(=O)N[C@@H](CC(=O)O)C(=O)N[C@@H](CO)C(=O)N[C@H](C(N)=O)C(C)C)[C@@H](C)CC)[C@@H](C)CC)[C@@H](C)O)[C@@H](C)O)[C@@H](C)O	none (no result: KinaseGlo FLuc)
Cc1c(C(=O)Nc2nc3ccccc3[nH]2)oc2ccc(Br)cc12	RORgamma inh 5.62µM, VP16 counter 4.47µM (no result: KinaseGlo FLuc)
O=C(Nc1ccccc1Cl)N(Cc1nc2ccccc2c(=O)[nH]1)Cc1cccs1	RORgamma inh 11µM, VP16 counter inconclusive
CCC(C)NC(=O)C1CCCN(C(=O)Nc2ccc(F)cc2)C1 (stereo unspecified)	none
Cc1sc2ncnc(Sc3ccccc3C(=O)Nc3ccc(Br)cc3)c2c1C	RORgamma inh 10µM, VP16 counter 8.9µM (no result: KinaseGlo FLuc)
CCOC(=O)c1c(NC(=O)C2=C(C)NC(=S)NC2c2ccccc2C(F)(F)F)sc(C)c1C (stereo unspecified)	RORgamma inh inconclusive, VP16 counter 3.5µM
CCCCOCCCNC(=O)C1CCCCC1	none
C/C(=N/Nc1nc(C)cc(=O)[nH]1)C(=O)O	none (no result: RORgamma inh, VP16 counter)
COCCCn1cnc2c(c1=O)c1nc3ccccc3nc1n2-c1ccccc1	none
CC(CCc1ccccc1)NC(=O)COC(=O)c1cc(NS(=O)(=O)c2ccc(Cl)c([N+](=O)[O-])c2)ccc1O (stereo unspecified)	RORgamma inh inconclusive, VP16 counter inconclusive
COc1cc(/C=N/N=C(/N)c2nonc2N)cc(Br)c1OCc1cccc(C)c1	none
N#CC(C#N)=C(Nc1ccc(F)cc1)SCc1cccc(F)c1	RORgamma inh inconclusive, VP16 counter 14.1µM
CC(=O)N(C)C1=C(O)c2ccccc2C(=O)C1=O	none
O=C1C2=CC[C@H]3C(=O)N(c4cccc(Oc5ccccc5)c4)C(=O)[C@@H]3[C@@H]2[C@H](O)[C@@H]2O[C@H]12	RORgamma inh 2.2µM, VP16 counter inconclusive (no result: KinaseGlo FLuc)
CCCCc1n[nH]c(=S)n1Cc1ccc(C)cc1	RORgamma inh 5.6µM, VP16 counter inconclusive
c1ccc(-c2n[nH]c3c2CCC3)cc1	RORgamma inh 13µM
COc1ccc2c(c1)C1=C(CC2)C(c2ccc(C)cc2)NC(=S)N1 (stereo unspecified)	RORgamma inh 0.71µM, VP16 counter 2.8µM
CCOc1ccc(N(C)C(=O)CCc2nnc3ccc(N4CCC5(CC4)OCCO5)nn23)cc1	none (no result: KinaseGlo FLuc)
O=C(Nc1ccccc1)N1N=C(c2ccc(F)cc2)CC1c1ccc(F)cc1 (stereo unspecified)	none
COc1ccc(NC(=O)Nc2ccccc2F)c([N+](=O)[O-])c1	none
CC(C)c1ccc(NC(=S)NCCc2c[nH]c3ccccc23)cc1	RORgamma inh 10µM, VP16 counter inconclusive
O=C(N/N=C/c1cc(O)ccc1Br)c1cccnc1	RORgamma inh 1.78µM, VP16 counter 1.26µM (no result: KinaseGlo FLuc)
O=C(OCc1ccccc1)N1CCc2ccccc21	none (no result: KinaseGlo FLuc)
O=C(NC(=S)N1CCN(C/C=C/c2ccccc2)CC1)c1ccc(F)cc1	RORgamma inh 0.28µM, VP16 counter 0.63µM (no result: KinaseGlo FLuc)
O=C(CN1CCCCCC1)Nc1ccc(Br)cn1	RORgamma inh inconclusive (no result: KinaseGlo FLuc)
CO/N=C(\C)CCN1CCc2nc(-c3ccccc3)c(-c3ccccc3)cc2C1	none (no result: KinaseGlo FLuc)
Cc1c(NS(=O)(=O)c2ccc(NC(=O)CCC(=O)O)cc2)c(=O)n(-c2ccccc2)n1C	none (no result: KinaseGlo FLuc)
CCn1c2ccccc2c2cc(/C=N/n3cnnc3)ccc21	VP16 counter inconclusive
COCCn1c(=O)c(-c2cc(F)cc(F)c2)nc2cnc(N(C)C)nc21	none (no result: KinaseGlo FLuc)
OC(CNCc1ccc(Cl)cc1)(c1ccccc1)c1ccc(F)cc1 (stereo unspecified)	RORgamma inh inconclusive, VP16 counter 11µM
O=C(CCCN1C(=O)/C(=C/c2ccc(F)cc2)SC1=S)NC1CCS(=O)(=O)C1 (stereo unspecified)	RORgamma inh 4µM, VP16 counter 18µM (no result: KinaseGlo FLuc)
Cc1ccsc1-c1nc(CN(C)C(C2CC2)C2CC2)c(C)o1	none
CC(C)(C)c1cc(C(=O)NNC(=O)Nc2cccc(Cl)c2)n(Cc2ccccc2)n1	none (no result: KinaseGlo FLuc)
CCC(=O)N1CCc2cc(S(=O)(=O)N(C)c3ccc(Br)cc3)ccc21	none (no result: KinaseGlo FLuc)
CC(C)C(=O)NC(=S)Nc1ccc(S(=O)(=O)N(C)Cc2ccccc2)cc1	RORgamma inh 14µM, VP16 counter inconclusive
CC1CCN(c2ccc(-c3cccc(NC(=O)C(F)(F)F)c3)nn2)CC1	RORgamma inh inconclusive, VP16 counter 2.8µM (no result: KinaseGlo FLuc)
Cc1ccc(S(=O)(=O)/N=C(\N)Nc2nc(C)c3ccccc3n2)cc1	none
Nc1nc(NC(=O)CCC(=O)O)nn1-c1ccccc1	none (no result: KinaseGlo FLuc)
O=[N+]([O-])c1ccc(/C([O-])=C(/C(=S)Nc2ccccc2F)[n+]2ccccc2)cc1	RORgamma inh inconclusive
O=C(CCl)N1N=C(c2ccco2)CC1c1cccs1 (stereo unspecified)	RORgamma inh 10µM, VP16 counter 16µM
Cn1cc(CNC(=O)c2cc(COc3ccc4c(c3)CCCC4)on2)cn1	RORgamma inh inconclusive (no result: KinaseGlo FLuc)

Compound activity as filed in PubChem.
